Test results reported in PubChem BioAssay (NCATS).
A number with no mark means an inactive call. Inconclusive results are not listed. Active and inactive are the calls of the source. Unless noted, calls follow the shape of the full dose curve.

biological target: Single-stranded DNA cytosine deaminase (Homo sapiens) (UniProt Q9GZX7); assay: Validation qHTS assay for inhibitors of Activation Induced Cytidine Deaminase (AID): AID signal (AID 1347429; active = well fitted inhibition curve with a large enough effect); settings: Recombinant AID, FRET ssDNA deamination with UDG, fluorescence; series mostly up to 115 µM; activity change, negative = inhibition: at the top concentration
Sequence (Q9GZX7 whole entry, looked up): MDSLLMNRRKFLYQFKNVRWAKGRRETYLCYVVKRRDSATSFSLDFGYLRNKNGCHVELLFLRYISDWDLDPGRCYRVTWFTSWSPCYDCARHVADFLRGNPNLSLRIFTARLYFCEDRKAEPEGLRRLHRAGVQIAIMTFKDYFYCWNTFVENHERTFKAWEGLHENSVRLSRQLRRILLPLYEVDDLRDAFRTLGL
How it was run: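 In this coupled qHTS, AID deaminates a FRET-labelled ssDNA substrate in the presence of UDG over 4 hr at room temperature. Compounds span up to 114 uM final.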
% is scaled to controls: 0 for no effect and ±100 for the full control effect.

Structure (SMILES) | activity change, negative = inhibition [%] | outcome
S=C(NC1CCCCC1)N1CCC(c2cnc[nH]2)CC1 | 15.9 | 
COC(=O)[C@@H](N)CCCN=C(N)N[N+](=O)[O-] | 28.6 | 
NCCc1c[nH]c2ccccc12 | 7.99 | 
CC(=O)NCCc1c[nH]c2ccccc12 | 14.3 | 
CC[C@@H](C(N)=O)N1CCCC1=O | 16.5 | 
O=C(N[C@H]1CN2CCC1CC2)c1ccc(Cl)cc1 | 19.2 | 
COc1ccc2c(c[n+](C)c3c4cc5c(cc4ccc23)OCO5)c1OC | -90.5 | 
NC(=O)CN1CC(O)CC1=O (stereo not drawn) | 7.73 | 
CCCN(CCC)[C@@H]1CCc2ccc(O)cc2C1 | 28.8 | 
Cc1nccc2c1[nH]c1ccccc12 | 24.4 | 
C[N+]1(C)C2CCC1CC(OC(=O)C(CO)c1ccccc1)C2 (stereo not drawn) |  | inactive
O=C(O)Cc1cnc[nH]1 | 24.2 | 
C[C@@H]1O[C@H](C[N+](C)(C)C)C[C@H]1O | 9.36 | 
CCCN1CCO[C@@H]2c3cc(O)ccc3OC[C@H]21 |  | inactive
CCCCc1ccc(C(=O)O)nc1 | 15.9 | 
CC1=NN=C(c2ccc(N)cc2)c2cc3c(cc2C1)OCO3 | 4.82 | 
COc1cc(C(O)CN)ccc1O (stereo not drawn) | 53.7 | 
Clc1cnc(Oc2ccc(Oc3ncc(Cl)cc3Cl)cc2)c(Cl)c1 | 3.8 | 
O=C1CCCN1CC#CCN1CCCC1 | 19.9 | 

system: not listed separately; assay: Primary qHTS for inhibitors of SARS-S pseudo-typed particle cell entry (AID 1479145); settings: SARS-S pseudotyped particle cell entry, luciferase reporter; series mostly up to 57.1 µM; activity change, negative = inhibition: at the top concentration; outcome: at the top concentration; also: nearly all actives have a fitted effect of over 45% in size

Structure (SMILES) | activity change, negative = inhibition | outcome
COc1ncnc(NS(=O)(=O)c2ccc(N)cc2)c1OC | -4.46% | 
CC(=O)Oc1cccc(C)c1 |  | inactive
CCOc1cc(NC(C)=O)ccc1C(=O)OC | -16.5% | 
Nc1nc2c(ncn2CCC(CO)CO)c(=O)[nH]1 |  | inactive
CCN1CCN(c2cc3c(cc2F)c(=O)c(C(=O)O)cn3C2CC2)CC1 | -8.01% | 
c1ccc2[nH]ccc2c1 | -14.9% | 
CC(C)(C)NCC(O)c1ccc(O)c(CO)c1 (stereo not drawn) | -2.67% | 
O=C(Nc1cccc(C2=NCCN2)c1)Nc1cccc(C2=NCCN2)c1 | -10.6% [at 26.4 µM] | 
S=c1[nH]c2ccccc2s1 |  | inactive
Cc1c(C)c2c(c(C)c1OC(=O)c1cccnc1)CC[C@@](C)(CCC[C@H](C)CCC[C@H](C)CCCC(C)C)O2 |  | inactive
NCCCC(N)(C(=O)O)C(F)F (stereo not drawn) |  | inactive
CCCCCCCC(=O)OCC(O)CO (stereo not drawn) | -11.2% | 
CC(=O)N[C@@H](CCC(N)=O)C(=O)O | -23.3% | 
CC(C)(C)c1nnc(NS(=O)(=O)c2ccccc2)s1 |  | inactive
CCCCC(CC)COC(=O)c1ccc(N(C)C)cc1 (stereo not drawn) | 0.565% | 

system: not listed separately; assay: Primary qHTS for Huh7 cytotoxicity: counterscreen for inhibitors of MERS-S pseudotyped particle cell entry (AID 1479147); settings: cell viability read-out; series mostly up to 57.1 µM; activity change, negative = cytotoxicity: at the top concentration; outcome: at the top concentration

Structure (SMILES) | outcome | activity change, negative = cytotoxicity [%]
COc1ncnc(NS(=O)(=O)c2ccc(N)cc2)c1OC | inactive | 
CC(=O)Oc1cccc(C)c1 |  | -1.85
CCOc1cc(NC(C)=O)ccc1C(=O)OC | inactive | 
Nc1nc2c(ncn2CCC(CO)CO)c(=O)[nH]1 |  | 0.767
CCN1CCN(c2cc3c(cc2F)c(=O)c(C(=O)O)cn3C2CC2)CC1 | inactive | 
c1ccc2[nH]ccc2c1 | inactive | 
CC(C)(C)NCC(O)c1ccc(O)c(CO)c1 (stereo not drawn) |  | 3
O=C(Nc1cccc(C2=NCCN2)c1)Nc1cccc(C2=NCCN2)c1 | inactive [at 26.4 µM] | 
S=c1[nH]c2ccccc2s1 | inactive | 
Cc1c(C)c2c(c(C)c1OC(=O)c1cccnc1)CC[C@@](C)(CCC[C@H](C)CCC[C@H](C)CCCC(C)C)O2 | inactive | 
NCCCC(N)(C(=O)O)C(F)F (stereo not drawn) | inactive | 
CCCCCCCC(=O)OCC(O)CO (stereo not drawn) | inactive | 
CC(=O)N[C@@H](CCC(N)=O)C(=O)O | inactive | 
CC(C)(C)c1nnc(NS(=O)(=O)c2ccccc2)s1 |  | -25.1
CCCCC(CC)COC(=O)c1ccc(N(C)C)cc1 (stereo not drawn) | inactive | 

system: not listed separately; assay: Primary qHTS for inhibitors of MERS-S pseudo-typed particle cell entry (AID 1479149); settings: MERS-S pseudotyped particle entry, luciferase; series mostly up to 57.1 µM; activity change, negative = inhibition: at the top concentration; outcome: at the top concentration; also: nearly all actives have a fitted effect of over 60% in size

Structure (SMILES) | outcome | activity change, negative = inhibition
COc1ncnc(NS(=O)(=O)c2ccc(N)cc2)c1OC | inactive | 
CC(=O)Oc1cccc(C)c1 |  | -1.47%
CCOc1cc(NC(C)=O)ccc1C(=O)OC | inactive | 
Nc1nc2c(ncn2CCC(CO)CO)c(=O)[nH]1 | inactive | 
CCN1CCN(c2cc3c(cc2F)c(=O)c(C(=O)O)cn3C2CC2)CC1 |  | -4.65%
c1ccc2[nH]ccc2c1 | inactive | 
CC(C)(C)NCC(O)c1ccc(O)c(CO)c1 (stereo not drawn) | inactive | 
O=C(Nc1cccc(C2=NCCN2)c1)Nc1cccc(C2=NCCN2)c1 |  | 3.48% [at 26.4 µM]
S=c1[nH]c2ccccc2s1 | inactive | 
Cc1c(C)c2c(c(C)c1OC(=O)c1cccnc1)CC[C@@](C)(CCC[C@H](C)CCC[C@H](C)CCCC(C)C)O2 | inactive | 
NCCCC(N)(C(=O)O)C(F)F (stereo not drawn) | inactive | 
CCCCCCCC(=O)OCC(O)CO (stereo not drawn) | inactive | 
CC(=O)N[C@@H](CCC(N)=O)C(=O)O | inactive | 
CC(C)(C)c1nnc(NS(=O)(=O)c2ccccc2)s1 | inactive | 
CCCCC(CC)COC(=O)c1ccc(N(C)C)cc1 (stereo not drawn) | inactive | 

system: not listed separately; assay: Primary qHTS for Vero E6 cytotoxicity: counterscreen for inhibitors of SARS-S pseudo-typed particle cell entry (AID 1479150); settings: cell viability; series mostly up to 57.1 µM; activity change, negative = cytotoxicity: at the top concentration; outcome: at the top concentration

Structure (SMILES) | outcome | activity change, negative = cytotoxicity [%]
COc1ncnc(NS(=O)(=O)c2ccc(N)cc2)c1OC | inactive | 
CC(=O)Oc1cccc(C)c1 | inactive | 
CCOc1cc(NC(C)=O)ccc1C(=O)OC |  | -14.5
Nc1nc2c(ncn2CCC(CO)CO)c(=O)[nH]1 | inactive | 
CCN1CCN(c2cc3c(cc2F)c(=O)c(C(=O)O)cn3C2CC2)CC1 | inactive | 
c1ccc2[nH]ccc2c1 |  | 2.24
CC(C)(C)NCC(O)c1ccc(O)c(CO)c1 (stereo not drawn) | inactive | 
O=C(Nc1cccc(C2=NCCN2)c1)Nc1cccc(C2=NCCN2)c1 | inactive [at 26.4 µM] | 
S=c1[nH]c2ccccc2s1 | inactive | 
Cc1c(C)c2c(c(C)c1OC(=O)c1cccnc1)CC[C@@](C)(CCC[C@H](C)CCC[C@H](C)CCCC(C)C)O2 | inactive | 
NCCCC(N)(C(=O)O)C(F)F (stereo not drawn) | inactive | 
CCCCCCCC(=O)OCC(O)CO (stereo not drawn) | inactive | 
CC(=O)N[C@@H](CCC(N)=O)C(=O)O |  | -2.03
CCCCC(CC)COC(=O)c1ccc(N(C)C)cc1 (stereo not drawn) |  | 4.14
